# Assay results taken from PubChem BioAssay.
# The source made the active and inactive calls.
# What was measured:
# [1] = tested on: PRMT1 (protein arginine N-methyltransferase 1); assay: small molecules binding arginine methyltransferase PRMT1 – biochemical, small-molecule microarray, 635 nm fluorescence, primary screen (AID 1088); conditions: higher = more signal;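 also: binding of Prmt1 protein to compounds spotted on small-molecule microarray slides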
# [2] = growth effects on S. cerevisiae YJM789 – YJM789 clinical isolate, OD600, 24 h, basal, primary screen (AID 1089); conditions: higher = more signal, called active from +8 up or from −8 down;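 also: growth of clinical yeast isolate S. cerevisiae YJM 789 seeded 1000 cells per well; test concentration not given here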
# [3] = S. pombe growth modifiers, basal conditions – strain 972, OD600, 24 h, no modulator, primary screen (AID 1090);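 also: basal condition with compound alone and no growth modifier present; test concentration not given here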; conditions: S. pombe 972 growth, higher = more signal, called active from +8 up or from −8 down
# [4] = budding yeast growth modifiers under rapamycin – strain BY4716, OD600, 96 h, primary screen (AID 1091); also: test concentration not given here; conditions: S. cerevisiae BY4716 + rapamycin, higher = more signal, called active from +8 up or from −8 down
# [5] = target: Torsin-1A-interacting protein 2 (Homo sapiens) (UniProt Q8NFQ8); assay: small molecules binding lysate-expressed LULL1 – cell lysate, human LULL1 lysate, 635/667 nm fluorescence, primary screen (AID 1092); conditions: small-molecule microarray, hLULL1 lysate binding, 635 nm fluorescence; higher = more signal;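 also: probe is lysate of COS7 cells overexpressing human LULL1; score merges per-feature 667 nm fluorescence with signal-to-noise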
# [6] = optical density change of DRC41 E. coli – strain DRC41, OD650, 24 h, E. coli filamentation project, primary screen (AID 1093);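 also: MC1000 strain lacking acrAB efflux and sulA so SOS filamentation is blocked; test concentration not given here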; conditions: E. coli DRC41 growth, higher = more signal, called active from +8 up or from −8 down
# [7] = probe aLefty2 binding to arrayed compounds – biochemical, biotinylated probe, 635/667 nm fluorescence, primary screen (AID 1094); conditions: small-molecule microarray, higher = more signal;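 also: score merges spot fluorescence near 667 nm with spot signal-to-noise ratio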
# [8] = tested on: Noggin (protein binding on small-molecule microarray); assay: small molecules binding Noggin protein – biochemical, 635/667 nm fluorescence, primary screen (AID 1095); conditions: 635 nm fluorescence, higher = more signal;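 also: score merges 667 nm feature fluorescence with signal to noise over triplicate slides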
# [9] = target: Neurogenic locus notch homolog protein 3 (Homo sapiens) (UniProt Q9UM47); assay: small molecules binding NOTCH3 protein – biochemical, 635/667 nm fluorescence, primary screen (AID 1096); conditions: small-molecule microarray, 635 nm fluorescence, higher = more signal
# [10] = probe aEGFR binding to arrayed compounds – biochemical, biotinylated probe, 635/667 nm fluorescence, primary screen (AID 1097); conditions: small-molecule microarray, higher = more signal;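 also: probe is a biotinylated anti-EGFR antibody binding compounds printed on slides; score combines fluorescence near 667 nm and signal to noise of each spot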
# Sequence of Neurogenic locus notch homolog protein 3 (Homo sapiens) (Q9UM47 whole entry, looked up): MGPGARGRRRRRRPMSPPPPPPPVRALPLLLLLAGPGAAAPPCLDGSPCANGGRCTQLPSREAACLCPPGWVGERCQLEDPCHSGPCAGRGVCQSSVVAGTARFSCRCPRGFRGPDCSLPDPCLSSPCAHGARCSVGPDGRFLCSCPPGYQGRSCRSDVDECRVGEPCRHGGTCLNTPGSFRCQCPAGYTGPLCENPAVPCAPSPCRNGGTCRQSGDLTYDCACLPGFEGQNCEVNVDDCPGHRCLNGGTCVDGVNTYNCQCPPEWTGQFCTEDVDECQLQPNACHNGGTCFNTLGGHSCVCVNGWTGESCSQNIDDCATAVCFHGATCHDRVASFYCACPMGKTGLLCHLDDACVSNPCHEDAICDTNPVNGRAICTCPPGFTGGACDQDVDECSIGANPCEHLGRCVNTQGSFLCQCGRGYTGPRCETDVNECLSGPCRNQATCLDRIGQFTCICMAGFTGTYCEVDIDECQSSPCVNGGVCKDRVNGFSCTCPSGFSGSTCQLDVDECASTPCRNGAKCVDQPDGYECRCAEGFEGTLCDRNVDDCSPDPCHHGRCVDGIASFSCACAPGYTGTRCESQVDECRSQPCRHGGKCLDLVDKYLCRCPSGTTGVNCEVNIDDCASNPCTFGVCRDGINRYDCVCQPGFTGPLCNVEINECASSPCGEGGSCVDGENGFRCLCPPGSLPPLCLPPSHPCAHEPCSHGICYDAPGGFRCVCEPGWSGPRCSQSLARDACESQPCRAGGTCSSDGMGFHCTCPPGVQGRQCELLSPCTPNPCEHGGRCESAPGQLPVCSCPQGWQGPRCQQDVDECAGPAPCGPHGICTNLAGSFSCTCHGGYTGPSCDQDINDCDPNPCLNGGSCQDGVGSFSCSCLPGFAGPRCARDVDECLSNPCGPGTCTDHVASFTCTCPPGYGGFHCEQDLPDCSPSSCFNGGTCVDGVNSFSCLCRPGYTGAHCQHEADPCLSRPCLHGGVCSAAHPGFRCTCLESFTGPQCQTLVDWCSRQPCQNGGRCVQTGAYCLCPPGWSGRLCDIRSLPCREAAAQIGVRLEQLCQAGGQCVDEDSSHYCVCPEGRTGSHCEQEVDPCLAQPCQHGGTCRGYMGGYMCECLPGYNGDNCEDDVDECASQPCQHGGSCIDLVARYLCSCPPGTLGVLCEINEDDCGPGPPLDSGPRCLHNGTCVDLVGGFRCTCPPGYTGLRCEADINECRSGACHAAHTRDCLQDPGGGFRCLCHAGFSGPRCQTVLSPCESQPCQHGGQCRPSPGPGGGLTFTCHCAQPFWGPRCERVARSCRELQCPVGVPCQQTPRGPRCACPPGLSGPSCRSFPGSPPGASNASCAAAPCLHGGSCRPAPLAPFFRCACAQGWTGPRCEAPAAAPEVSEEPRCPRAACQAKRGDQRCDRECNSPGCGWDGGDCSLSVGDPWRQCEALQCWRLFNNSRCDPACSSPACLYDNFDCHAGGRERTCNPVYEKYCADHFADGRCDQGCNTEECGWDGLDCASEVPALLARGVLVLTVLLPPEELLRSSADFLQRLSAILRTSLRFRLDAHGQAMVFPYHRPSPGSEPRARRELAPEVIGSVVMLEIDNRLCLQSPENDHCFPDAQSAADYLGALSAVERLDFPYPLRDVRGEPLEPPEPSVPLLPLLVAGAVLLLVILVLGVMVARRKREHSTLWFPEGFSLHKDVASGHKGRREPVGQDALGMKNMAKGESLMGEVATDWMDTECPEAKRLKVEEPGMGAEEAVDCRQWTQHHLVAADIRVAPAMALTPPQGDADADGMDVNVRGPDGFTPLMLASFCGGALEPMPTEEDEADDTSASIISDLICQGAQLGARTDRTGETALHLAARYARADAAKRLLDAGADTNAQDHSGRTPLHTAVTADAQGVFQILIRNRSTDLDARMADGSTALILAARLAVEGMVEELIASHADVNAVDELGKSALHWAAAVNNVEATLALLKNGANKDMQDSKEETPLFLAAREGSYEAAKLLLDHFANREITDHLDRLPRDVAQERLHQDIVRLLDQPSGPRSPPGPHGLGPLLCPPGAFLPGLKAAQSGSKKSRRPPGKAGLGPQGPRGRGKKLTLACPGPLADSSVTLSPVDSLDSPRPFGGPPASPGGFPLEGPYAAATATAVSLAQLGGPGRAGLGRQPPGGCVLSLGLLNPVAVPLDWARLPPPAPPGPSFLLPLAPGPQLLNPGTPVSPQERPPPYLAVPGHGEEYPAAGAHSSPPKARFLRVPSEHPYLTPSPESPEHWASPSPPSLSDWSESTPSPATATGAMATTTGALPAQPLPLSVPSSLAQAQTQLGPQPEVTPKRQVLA
# Sequence of Torsin-1A-interacting protein 2 (Homo sapiens) (Q8NFQ8 whole entry, looked up): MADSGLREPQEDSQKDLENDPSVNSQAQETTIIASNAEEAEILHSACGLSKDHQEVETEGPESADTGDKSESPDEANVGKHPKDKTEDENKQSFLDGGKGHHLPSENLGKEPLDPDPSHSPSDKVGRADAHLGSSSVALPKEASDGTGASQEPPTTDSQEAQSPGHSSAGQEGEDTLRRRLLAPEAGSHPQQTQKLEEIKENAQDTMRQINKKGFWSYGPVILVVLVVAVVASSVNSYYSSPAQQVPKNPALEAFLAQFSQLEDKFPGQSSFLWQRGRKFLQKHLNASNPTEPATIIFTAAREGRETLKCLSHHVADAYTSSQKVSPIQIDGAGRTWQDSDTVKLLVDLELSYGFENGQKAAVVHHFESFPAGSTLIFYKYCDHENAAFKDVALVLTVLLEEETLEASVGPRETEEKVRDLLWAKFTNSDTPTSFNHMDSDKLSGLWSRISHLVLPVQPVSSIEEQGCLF
SMILES,composite z-score [1],z-score [2],z-score [3],z-score [4],composite z-score [5],z-score [6],composite z-score [7],composite z-score [8],composite z-score [9],composite z-score [10]
C=C(COC)/C(=C/C[C@@H](OC(C)=O)c1ccc(OCCO)cc1)c1cnc2ccccc2c1,1.19,-0.938 (inactive),-1.5 (inactive),-1.05 (inactive),0.014,2.33 (inactive),-0.0998,1.89,1.08,-0.067
COc1cc(NN2C(C(O)c3ccco3)C=CC3C(=O)N(c4ccccc4)C(=O)C32)cc(OC)c1OC (stereo not given),0.216,0.602 (inactive),0.0991 (inactive),-0.234 (inactive),2.41,-1.18 (inactive),-0.2,0.0945,0.703,-0.0688
CCCC[C@@H]1C[C@H]1[C@@H](NC(=O)c1ccccc1)c1ccc(C(=O)OC)cc1,-0.406,-1.24 (inactive),-11.2 (active),-2.61 (inactive),0.0062,-1.13 (inactive),0.285,0.894,-0.544,-0.224
CCCC=C(CCC)[C@@H](NC(=O)c1cccs1)c1ccc(C(F)(F)F)cc1,1.03,-0.522 (inactive),-2.1 (inactive),-0.851 (inactive),0.109,-0.649 (inactive),0.291,0.989,1.09,0.315
CC(C)=CCN[C@H](CO)c1ccccc1,-0.198,-0.613 (inactive),-4.99 (inactive),-1.32 (inactive),0.138,-0.291 (inactive),-0.236,0.346,-0.0083,-0.203
